From PubChem BioAssay (NCI)
The panel holds about 83,000 compounds, 20% with a hit somewhere; the sample as a whole holds those more often.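 The endpoint reported here, percent growth, reads 100 for growth as untreated, 0 for no net growth and -100 for all cells dead.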 Values without a mark were called inactive. Activity calls are given as the source filed them. The calls were made as follows: active = growth percent below 10; inactive = the rest.

Columns and labels:
Test in all cases: NCI-60 one-dose screen, 48 h (100 = growth as untreated, 0 = no growth, -100 = all killed)
Details in all cases: 10 µM unless noted
NCI-H23 lung = system: NCI-H23 lung
NCI-H226 lung = system: NCI-H226 lung
NCI-H322M lung = system: NCI-H322M lung
HOP-62 NSCLC = system: HOP-62 NSCLC
NCI-H460 lung = system: NCI-H460 lung
HOP-92 NSCLC = system: HOP-92 NSCLC
NCI-H522 lung = system: NCI-H522 lung
A549/ATCC NSCLC = system: A549/ATCC NSCLC
786-0 renal = system: 786-0 renal
COLO 205 colon = system: COLO 205 colon
DU-145 prostate = system: DU-145 prostate
K-562 leukemia = system: K-562 leukemia
MALME-3M melanoma = system: MALME-3M melanoma
MDA-MB-231 breast = system: MDA-MB-231 breast
RXF 393 renal = system: RXF 393 renal
SF-268 CNS = system: SF-268 CNS
SF-295 CNS = system: SF-295 CNS
SF-539 CNS = system: SF-539 CNS
UACC-257 melanoma = system: UACC-257 melanoma
M14 melanoma = system: M14 melanoma

SMILES | growth (NCI-H23 lung) [%] | growth (NCI-H226 lung) [%] | growth (NCI-H322M lung) [%] | growth (HOP-62 NSCLC) [%] | growth (NCI-H460 lung) | growth (HOP-92 NSCLC) | growth (NCI-H522 lung) | growth (A549/ATCC NSCLC) [%] | growth (786-0 renal) | growth (COLO 205 colon) | growth (DU-145 prostate) | growth (K-562 leukemia) | growth (MALME-3M melanoma) [%] | growth (MDA-MB-231 breast) | growth (RXF 393 renal) | growth (SF-268 CNS) [%] | growth (SF-295 CNS) | growth (SF-539 CNS) | growth (UACC-257 melanoma) [%] | growth (M14 melanoma)
COc1cc(Nc2ncccc2NC(=O)c2cn(Cc3cccc(Oc4ccccc4)c3)nn2)cc(OC)c1 | 83.8 | 83 | 85.5 | 99.7 | 102% | 98.4% | 81% | 86 | 87.2% | 86.5% | 86.2% | 45.4% | 92.3 | 66% | 74.6% | 73.8 | 93.4% | 93% | 104 | 67.6%
CN1C(=O)N(C)C2C1NC(=S)N2/N=C/C=C/c1ccccc1[N+](=O)[O-] (stereo not given) | 38.2 | 28.4 | 49.3 | 26.2 | 12.6% | 33.9% | 9.84% (active) | 31.3 | 26.6% | 14.3% | 18.7% | 14.7% | 54.4 | 56.1% | 13.1% | 41.3 | 9.8% (active) | 2.83% (active) | 44.1 | 6.06% (active)
C/C(=N\O)C(=O)NCCCCCC(=O)Nc1ccccc1 | 99.2 | 110 | 103 | 102 | 111% | 94.4% | 91.1% | 97 | 94.4% | 108% | 114% | 99.7% | 98.9 | 100% | 121% | 100 | 101% | 107% | 98.6 | 107%
CCNC(=O)Oc1ccc(/C(=C(/C)Cc2ccc(OC)cc2)c2ccc(OCCN3CCCC3)cc2)cc1 | 86.6 | 90.1 | 89 | 93 | 55.9% | 61.8% | 78.9% | 66.4 | 68% | 33.4% | 87.1% | 2.41% (active) | 80.6 | 79.8% | 76.3% | 78.2 | 79.3% | 76.8% | 105 | 2.05% (active)
COc1cc(C2C3=C(COC3=O)N(CCO)c3cc4c(cc32)OCCO4)cc(OC)c1OC (stereo not given) | 14.5 | 13.5 | 36.9 | 15.4 | 1.13% (active) | 26.8% | -10% (active) | 11.9 | 1.83% (active) | -85.9% (active) | -30.1% (active) | 5.23% (active) | 53.7 | 9.38% (active) | -8.9% (active) | 26.8 | -5.17% (active) | -25.4% (active) | 42.5 | -28.8% (active)
COc1ccc(C2CC(c3ccc(Nc4nc(Nc5ccc(F)cc5)nc(Nc5ccc(F)cc5)n4)cc3)=NN2C(C)=O)cc1 (stereo not given) | 75.7 | 106 | 87.5 | 96.7 | 101% | -13.6% (active) | 83.1% | 82.5 | 82% | 111% | 115% | 83.1% | 78.1 | 122% | 94.4% | 103 | 81.2% | 92.1% | 111 | 100%
Cc1ccc2[nH]c(=O)c3c(c2c1)OC(N)=C(C#N)C31C(=O)c2cccc3cccc1c23 (stereo not given) | 103 | 91.1 | 100 | 98.2 | 101% | 104% | 89.3% | 103 | 100% | 103% | 101% | 87.8% | 99.2 | 87.4% | 97% | 94.6 | 104% | 95.9% | 108 | 98.2%
CCOC(=O)N1CCN(S(=O)(=O)c2oc(-c3ccc(Cl)cc3)nc2C#N)CC1 | 75.9 | 93.4 | 99.3 | 96 | 103% | 97.6% | -6.61% (active) | 96.8 | 92.7% | 47% | 103% | 9.23% (active) | 79.8 | 93.4% | 83.8% | 109 | 102% | 89% | 84.1 | 75.4%
